# Data reported in PubChem BioAssay (EPA / NIEHS).
# Active and inactive are the calls of the source. The calls were made as follows: active = hit-call score of the fitted dose curve at least 0.9, where 1 is the maximum; inactive = score below 0.9.
# Assay: CEETOX_H295R_CORTIC: CeeTox H295R High-throughput Steroidogenesis Assay for Corticosterone (CORTIC) (AID 2283437);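 also: corticosterone secreted into medium quantified by mass spectrometry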
# Settings: actives raise or lower the signal
# Method: CEETOX_H295R is a cell-based, multiplexed-readout assay that uses H295R, a human adrenal gland cell line, with measurements taken at 48 hours after chemical dosing in a 96-well plate.CEETOX_H295R_CORTIC is one of 23 assay component(s) measured or calculated from the CEETOX_H295R assay. It is designed to make measurements of hormone induction, a form of inducible reporter, as detected with absorbance signals by HPLC-MS-MS technology.Data from the assay component CEETOX_H295R_CORTIC was analyzed into 1 assay endpoint. This assay endpoint, CEETOX_H295R_CORTIC, was analyzed with bidirectional fitting relative to DMSO as the negative control and baseline of activity. Using a type of inducible reporter, gain or loss-of-signal activity using HPLC-MS-MS was used to understand synthesis of Corticosterone in H295R cell line at 48hr of chemical exposure. To generalize the intended target to other relatable targets, this assay endpoint is annotated to the steroid hormone intended target family, where the subfamily is glucocorticoids.
# Cell culture and media preparation procedures were conducted in accordance with OECD Test No. 456 guidelines, with minor modifications. H295R cells (ATCC CRL-2128) were expanded for 5 passages and frozen in batches in liquid nitrogen. Prior to the steroidogenesis assay, H295R cells were thawed and passed at least 4 times. The maximum passage was 10. Cells were maintained in a 1:1 mixture of DMEM/F12 supplemented with 5ml/L ITS+ Premix (BD Bioscience) and 12.5 ml/L Nu-Serum (BD Bioscience). After seeding cells into 96-well plates at 50-60% confluency, cells were allowed to adhere overnight. Prior to chemical testing, culture medium was replaced with 175 uL medium containing 10 uM forskolin to stimulate steroidogenesis for 48 hours. Following prestimulation, forskolin medium was replaced with medium containing test chemical solubilized in DMSO (ensuring a final concentration of 0.1% DMSO). Test chemicals were incubated for 48 hours, then the medium was removed and split into 2 vials containing approximately 75uL each, and stored at -80 C prior to hormone analysis. For steroid quantification, media samples were shipped to OpAns, LLC (Durham, NC) on dry ice, and samples were thawed to room temperature prior to liquid-liquid extraction. Steroid hormones were extracted from media samples using methyl tertbutyl ether (MTBE). An extra derivatization with dansyl chloride was included for estrogen (estrone and estradiol) detection only. Steroid hormones were separated by HPLC, eluted using a reverse phase C18 gradient with electrospray positive ionization, followed by quantification by tandem mass spectrometry (MS/MS). Data were acquired on a MassHunter Workstation Acquisition version B03.01 (Agilent Technologies, Inc.) and processed using MassHunter Quantitative Analysis for QQQ. Accuracy was determined for each hormone analyte from 3 standards to determine upper and lower limits of quantification (ULOQ and LLOQ, respectively) using a 7-point standard curve. Precision and accuracy of the extraction and quantification methods were calculated as the percent relative standard deviation (%RSD) of the spiked standards and percent spiked standard recovered, respectively. […] Test medium was removed following chemical exposure, and cell viability was evaluated in the same wells by MTT. MTT procedures were as follows: after removal of test medium, 500 uL of 0.5 mg/ml of 3-[4,5-dimethylthiazol-2-y]2,5-diphenyltetrazoliumbromide solution was added to the cells. Following a 4-hour incubation at 37 C and 5% CO2 to allow formazan-crystal formation, the MTT solution was removed and blue formazan salt crystals were solubilized using 500uL anhydrous isopropanol with shaking for 20 minutes. Absorbance was read at 570 and 650nm using a Packard Fusion microplate reader. Background correction of absorbance units was used to determine percent change relative to controls. […]
Compound,outcome,AC50
CNC(=O)Oc1cccc2c1OC(C)(C)O2,inactive,–
COP(=O)(NC(C)=O)SC (centres undefined),inactive,–
Nc1nc(N)nc(NC2CC2)n1,inactive,–
FC(F)C(F)(F)OCC(Cn1cncn1)c1ccc(Cl)cc1Cl (centres undefined),inactive,–
CNc1cnn(-c2cccc(C(F)(F)F)c2)c(=O)c1Cl,inactive,–
CCOC(=O)COc1cc(-c2nn(C)c(OC(F)F)c2Cl)c(F)cc1Cl,inactive,–
CCOP(=O)(NC(C)C)Oc1ccc(SC)c(C)c1 (centres undefined),inactive,–
CCOP(=S)(OCC)Oc1cc(C)nc(C(C)C)n1,–,36.6 µM (active)
CCOP(=S)(OCC)Oc1ccc([N+](=O)[O-])cc1,inactive,–
CCOP(=S)(OCC)Oc1ccc2c(C)c(Cl)c(=O)oc2c1,inactive,–
O=C(O)c1cc(Oc2ccc(C(F)(F)F)cc2Cl)ccc1[N+](=O)[O-],inactive,–
CCCCN(CC)c1c([N+](=O)[O-])cc(C(F)(F)F)cc1[N+](=O)[O-],inactive,–
C#CC(C)(C)NC(=O)c1cc(Cl)cc(Cl)c1,inactive,–
COc1ccc(C(=CC(=O)N2CCOCC2)c2ccc(Cl)cc2)cc1OC,inactive,–
CCCSP(=O)(OCC)SCCC,inactive,–
CCCOCC(=Nc1ccc(Cl)cc1C(F)(F)F)n1ccnc1,inactive,–
CSc1nnc(C(C)(C)C)c(=O)n1N,inactive,–
CNC(=O)ON=C(C)SC,inactive,–
CCNc1nc(Cl)nc(NC(C)(C)C#N)n1,inactive,–
